# Assay outcomes as filed in PubChem.
# Hsp90 Hop PPI – qHTS Assay for Disrupters of an Hsp90 Co-Chaperone Interaction. Hsp90 C-terminal peptide / TPR2A (Hop) interaction, human. AlphaScreen TPR2A-His6 binding biotin-Hsp90 C-terminal peptide. Potency, µM (top dose mostly 57 µM), for the others: top-dose activity change, negative = inhibition. hit rate 0.44% among 71,000; active = well fitted curve in either direction with a large enough effect; inconclusive = small, poorly fitted or top-dose-only effect, or another doubt; note: potency is the fitted concentration of half-maximal effect; % is set by controls: 0 for no effect and ±100 for the full control effect
# Luciferase inh – qHTS Assay for Inhibitors of Firefly Luciferase. purified firefly luciferase, luminescence, 8 min. hit rate 2.2% among 72,000. AID 411, 2009. Luciferin 4-monooxygenase (Photinus pyralis), P08659. Potency, µM (highest dose often 57.1 µM), for the others: at the highest dose activity change, negative = inhibition, usual class: inhibitors; note: potency is the fitted concentration of half-maximal effect; % is set by controls: 0 for no effect and ±100 for the full control effect; nearly all actives have a fitted effect of over 40% in size
# Target sequence (P08659 whole entry, looked up): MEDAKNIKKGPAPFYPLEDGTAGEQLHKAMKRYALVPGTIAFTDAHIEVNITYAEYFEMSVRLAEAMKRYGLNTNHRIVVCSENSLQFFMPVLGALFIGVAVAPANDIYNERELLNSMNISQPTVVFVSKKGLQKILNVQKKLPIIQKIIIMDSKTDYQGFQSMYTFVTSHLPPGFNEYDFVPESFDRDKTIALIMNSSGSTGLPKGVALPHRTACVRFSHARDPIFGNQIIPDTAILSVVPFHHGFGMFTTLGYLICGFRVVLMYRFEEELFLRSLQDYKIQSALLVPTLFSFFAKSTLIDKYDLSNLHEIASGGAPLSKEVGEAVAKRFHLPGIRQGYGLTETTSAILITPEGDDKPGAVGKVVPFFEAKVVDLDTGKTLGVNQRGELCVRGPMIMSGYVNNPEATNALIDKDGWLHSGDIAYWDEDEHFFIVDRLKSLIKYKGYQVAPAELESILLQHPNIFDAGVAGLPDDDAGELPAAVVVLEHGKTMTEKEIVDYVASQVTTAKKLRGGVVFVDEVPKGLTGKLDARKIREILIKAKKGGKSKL
#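 qHTS concentration-response profiling: light output of P. pyralis luciferase with luciferin and 10 uM ATP, imidazole buffer pH 7.2. Read by luminescence after 8-min room-temperature incubation.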
# p53ts 32C kill – qHTS Screen for Compounds that Selectively Target Cancer Cells with p53 Mutations: Cytotoxicity of p53ts Cells at the Permissive Temperature; H1299-p53A138V at 32C, ATP luminescence viability, 24 h; Potency, µM (doses to about 46.1 µM), without a hit: top-dose activity change, negative = cytotoxicity, actives largely listed as cytotoxic; hit rate 0.93% among 130,000; AID 924, 2007;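 note: potency is the fitted concentration of half-maximal effect; 0% = DMSO and -100% = full killing by reference compound; nearly all actives have a fitted effect of over 55% in size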
#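 H1299-p53 A138V cells (temperature-sensitive p53) exposed 24 h to up to 46 uM compound at 32C, where p53 is wild-type in conformation. Viability read as ATP luminescence and normalised to DMSO and 100 uM tamoxifen. AC50 fitted with the Hill equation.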
# p53ts 39C kill – qHTS Screen for Compounds that Selectively Target Cancer Cells with p53 Mutations: Cytotoxicity of p53ts Cells at the Nonpermissive Temperature | H1299-p53A138V viability at 39C, ATP luminescence, 24 h | Potency, µM (doses to about 46.1 µM), inactives show at the top dose activity change, negative = cell killing, usual class: cytotoxic | hit rate 1.5% among 130,000 | AID 902, 2007; note: potency is the fitted concentration of half-maximal effect; % is set by controls: 0 for no effect and ±100 for the full control effect; nearly all actives have a fitted effect of over 55% in size
# IkB sig inh – IkB Signaling; ABC-DLBCL IkBa-CBG/CBR dual luciferase ratio, 4 h; response scale: scaled: untreated 0%, proteasome inhibitor 100%; Potency, µM (series often up to 57.1 µM), without a hit: top-dose IkBa stabilization activation; hit rate 0.04% among 110,000; AID 445, 2006; active = well fitted curve in the direction sought with a large enough effect in the signal ratio, not every such curve was filed as active; inconclusive = small, poorly fitted or top-dose-only effect, or a change in a side signal; the % refers to the signal ratio;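 note: potency is the fitted concentration of half-maximal effect; the direction sought is a rising ratio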
#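 In this assay, an IκBα–CBG68 fusion accumulates when IKK-driven degradation is blocked; native CBR normalizes for cell number. OCI-Ly3 cells were treated 4 h with compound and doxycycline, then green and red light read after Chroma-Glo addition.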
# IMPase cell inh – qHTS Assay for Identifying the Cell-Membrane Permeable IMPase Inhibitors | inhibition (IP1 accumulation), % at 46.1 µM | 120,000 tested, under 10 active | AID 901, 2007 | CHO-M1 cells, IP1 accumulation, HTRF TR-FRET ratio | Inositol monophosphatase 1 (Rattus norvegicus), P97697; active = well fitted curve in the direction sought with a large enough effect in the signal ratio, not every such curve was filed as active; inconclusive = small, poorly fitted or top-dose-only effect, or a change in a side signal; inactive = no such curve, though single readings can be large or run the other way; the % refers to the signal ratio;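 note: cells stimulated with carbachol in lithium chloride buffer; plate controls were DMSO basal wells for no effect and reference inhibitor wells for full effect; higher means more IMPase inhibition seen as more IP1 and lower FRET ratio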
#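 In this qHTS, compounds (final up to 46 uM) act on CHO-M1 cells that are then activated through the M1 receptor with carbachol, in pH 7.4 buffer containing 50 mM LiCl, for 30 min. IP1 accumulation is quantified by the IP-One immunoassay.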
# Numbers without * were called inactive; ? = inconclusive; / = no result given; [ ] = another dose, or the depositor's remark. The entries come from a sample that favours hits as a whole. Unless noted, calls come from the whole dose curve; as a rule, active = well fitted curve in the direction sought with a large enough effect; inconclusive = small, poorly fitted or top-dose-only effect, or another doubt; inactive = no such curve, though single readings can be large; an effect the other way counts as inactive or inconclusive.
SMILES,Hsp90 Hop PPI,Luciferase inh,p53ts 32C kill,p53ts 39C kill,IkB sig inh,IMPase cell inh
Cc1ccc(CSc2ncc(Cl)c(C(=O)NCc3ccccc3)n2)cc1,/,/,-8%,-21%,0%,/
O=S(=O)(NCc1ccccc1)c1ccc2[nH]c3c(c2c1)CCCCC3,/,/,4%,32µM*,-3%,/
O=C(Cc1cc(=O)[nH]c(=O)[nH]1)NCC1CCCO1 (stereo not given),-9%,3%,-10%,20µM*,?,1
O=C(O)c1c2c(c(O)c3c1CN(C1CCCCC1)CO3)OCN(C1CCCCC1)C2,?,1%[11.4 µM],-9%[9.22 µM],12%[9.22 µM],0%[11.4 µM],/
Fc1ccc(-n2ncc3c(N4CCCCCC4)ncnc32)cc1,/,/,?,5µM*,0%,/
COc1ccc(CCNC(=O)CCCn2c(=O)c3ccccc3n(CC(=O)Nc3cc(Cl)ccc3C)c2=O)cc1OC,/,/,?,13µM*,-2%,/
Cc1cc(N)n2ncc(-c3ccccc3)c2n1,4%,25µM*,?,10µM*,?,4
Cc1ccc(N2C(=O)c3ccccc3C2O)nc1 (stereo not given),-2%[2.3 µM],6.3µM*,4µM*,5µM*,?,5
CCOC(=O)c1c(NC(C)=O)c2c3c(sc2n1Cc1cc(C)ccc1C)CCCC3,/,/,20%,19%,1%,/
CSc1ccc2c(c1)N(CCC1CCCCN1C)c1ccccc1S2 (stereo not given),/,-1%[25.5 µM],/,13µM*,/,/
CN(C)c1ccc(-c2nc(NC3CCNCC3)c3ccccc3n2)cc1,-7%,-1%[2.29 µM],?,10µM*,0%[11.4 µM],/
C[C@@H](/C=C\c1cccc(Oc2ccc(F)cc2)c1)N(O)C(N)=O,3%,-2%,32µM*,32µM*,?,4
O=C(CSC1=NCCN1)c1ccccc1,-4%[11 µM],2%[11.4 µM],-3%[9.22 µM],1%[9.22 µM],0%[11.4 µM],/
Cn1cccc1-c1cc2n(n1)CCC(=O)N2CCCC(=O)NCc1cccc(Cl)c1,/,/,-2%,-17%,?,/
Cc1ccc(Nc2c(-c3c[nH]c4ccccc34)nc3ccccn23)cc1,/,/,?,16µM*,?,/
CCOc1ccc(OCC)c(Nc2cc(C)nc3nc(-c4ccco4)nn23)c1,/,/,2%,-22%,?,/
Cc1ccc(NC(=O)c2ccccc2F)nc1,1%,25µM*,?,?,?,-8
COc1ccc(-c2nn(C)c3sc(C(=O)Nc4cc(OC)c(OC)c(OC)c4)cc23)cc1OC,/,/,?,-3%,?,/
O=C(O)Cn1c(=O)oc2cc(S(=O)(=O)N3CCOCC3)ccc21,-1%,-1%,7%,4%,3%,/
COC(=O)Cn1c(CN2CCc3ccccc3C2)nc2c1c(=O)n(C)c(=O)n2C,-5%,-2%,5µM*,?,2%,4
COc1ccc(/C=N\n2nnc3ccccc32)cc1,0%,3.2µM*,13µM*,10µM*,?,?
Cc1ccc(NC(=O)Cn2ccn(-c3ccccc3)c(=O)c2=O)cc1,/,/,2%,3%,?,/
COc1cccc(-c2cc(=O)c3cc(O)ccc3o2)c1,-1%,-12%[11.4 µM],?,13µM*,-2%[11.4 µM],2
Fc1ccc(-n2ncc3c(N4CCC(Cc5ccccc5)CC4)ncnc32)cc1,/,/,0%,-19%,0%,/
CCc1cccc(NC(=O)Nc2cccs2)c1,-11%,16µM*,-12%,-23%,-3%,4
SMILES,Hsp90 Hop PPI,Luciferase inh,p53ts 32C kill,p53ts 39C kill,IkB sig inh,IMPase cell inh
CCCCOc1ccc(-c2nnn(C(C)(C)C(=O)OC)n2)cc1,25µM*,-2%,-12%,-18%,14%,10
CCN(CC)c1ccc2c(c1)CCCN2,16µM*,-10%,?,?,?,24
C=C(CO)[C@H]1Cc2c(ccc3c(=O)c4c(oc23)COc2cc(OC)c(OC)cc2-4)O1,-6%,-5%[11.4 µM],/,/,-1%[11.4 µM],/
CCc1cccc(NC(=O)Cn2cc(C(=O)c3ccncc3)c(=O)c3cc(C)c(C)cc32)c1,/,/,5%,-1%,?,/
COC(=O)c1ccc(NC(=O)c2cccc(OC)c2)cc1,5%,?,13µM*,?,?,3
O=C(CSc1ncnc2sc3c(c12)CCCC3)c1ccco1,5%,32µM*,-5%,-10%,2%,5
Cc1ccccc1OCC(=O)N(Cc1ccc(N(C)C)cc1)CC1CCCO1 (stereo not given),/,/,2%,-29%,?,/
COc1cccc(/C=C/C(=O)Nc2ccc3nc(N4CCN(C)CC4)cc(C)c3c2)c1OC,/,/,?,13µM*,?,/
COc1ccc2c(c1OC)C(=O)N1c3cccc(Cl)c3C(=O)OC21 (stereo not given),?,-3%,11%,1%,-1%,5
Cc1ccc(/C=N/c2sc3c(c2C#N)CCCCC3)o1,-4%,1%,7%,-15%,?,-1
Oc1ccc(Cl)cc1Cc1cc(Cl)cc(Cc2cc(Cl)ccc2O)c1O,-4%[11 µM],3%[11.4 µM],29%[9.22 µM],1%[9.22 µM],?,/
COc1ccc(CNC(=O)c2ccc(SC)cc2OC)cc1,/,/,/,-11%,/,-6
CN1CC[C@H](CN2c3ccccc3Sc3ccccc32)C1,-1%[11 µM],5%[11.4 µM],0%[9.22 µM],-9%[9.22 µM],2%[11.4 µM],/
CN(C)CCN(Cc1ccco1)C(=O)c1oc2ccccc2c1NC(=O)c1ccccc1,/,/,0%,-20%,?,/
Cc1nc2ccccc2n1CCc1nc2c3ccccc3nc(SCC(=O)Nc3ccc(C(C)C)cc3)n2n1,/,/,?,10µM*,-4%,/
CCCCCCCC/C=C\CCCCCCCC(=O)NCc1ccc(O)c(OC)c1,-1%,-1%,?,32µM*,0%,1
COc1ccc(N2CCN(C(=O)C3CCN(S(=O)(=O)c4cn(C)cn4)CC3)CC2)cc1,/,/,5%,-5%,-3%,/
CCc1ccc(CNC(=O)CCn2c(=O)c3cccn3c3ccc(F)cc32)cc1,/,/,7%,-15%,?,/
CSc1cccc(NC(=O)/C=C/c2ccccc2)c1,/,/,/,/,/,7
CC(=O)Nc1cc(OC(C)=O)c2nonc2c1OC(C)=O,?,-21%,3.2µM*,7.9µM*,?,17
O=c1c2ccccc2nc(-c2ccc(Cl)cc2)n1CCCCOc1ccc(F)cc1,/,/,-7%,-19%,4%,?
Cc1ccc(C(c2sc3nc(-c4ccco4)nn3c2O)N2CCC3(CC2)OCCO3)cc1 (stereo not given),/,/,-14%,5%,-2%,/
COc1ccc(Nc2c3c(nc4ccc(NC(=O)/C=C/c5cccc(OC)c5OC)cc24)CCCC3)cc1OC,/,/,10µM*,10µM*,?,/
COc1cccc(C(=O)NC2=NCCS2)c1,-3%,16µM*,16µM*,?,0%,4
